Screens (PubChem)
This is a sample that favours compounds with a hit; in the whole collection about 1.2% have one here.
BRCA1 expr act – activators of BRCA1 expression | actives 1.1% (n = 380,000) | Potency, µM (doses to about 46.1 µM), without a hit: at the highest dose activation, usual class: activators | MCF7-BRCA1-FFLuc reporter, luminescence, 48 h; response scale: scaled: vehicle 0%, 10 µM genistein 100%; also: nearly all actives have a fitted effect of over 80% in size
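Luminescence from a BRCA1-driven firefly luciferase in MCF7 cells was the read-out, taken 15 min after substrate addition following 48 h compound exposure at 37 °C. Data were normalized to a 10 microM genistein control and DMSO vehicle.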
B2AR arrestin – agonists driving beta-arrestin recruitment to human beta2-adrenergic receptor; P07550; beta-arrestin recruitment to beta2AR, cell-based reporter; Potency, µM (titrated, usually from 46.1 µM), without a hit: at the top dose activation, actives largely listed as activators; actives 0.02% (n = 330,000); AID 492947;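 also: 0% = DMSO controls and full agonism = EC100 isoproterenol or metaproterenol; nearly all actives have a fitted effect of over 65% in size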
Mito fusion yeast – blocks mitochondrial division or promotes mitochondrial fusion. AID 485298. S. cerevisiae fusion-defective mutant growth rescue, CellTiterGlo 48 h. actives 0.23% (n = 320,000). Potency, µM (series often up to 46.1 µM), without a hit: top-dose growth rescue (activation), usual class: activators; also: % of control where 0% means no effect; nearly all actives have a fitted effect of over 45% in size
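Yeast fusion mutant, YPEG (non-fermentable carbon), compound, 48 h at 37C non-permissive; CellTiterGlo added, 10 min RT, luminescence read. Rescued growth = division inhibition.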
ERG Ets-DNA blk – inhibitors of human ERG Ets domain-DNA interaction. P11308. fluorescence polarization, His-ERG Ets domain / labelled DNA. Potency, µM (top dose mostly 76.9 µM), for inactives: at the highest dose FP activity, negative = inhibition, usual class: inhibitors. actives 0.028% (n = 370,000); active = well fitted inhibition curve with a large enough effect in the polarisation, with a control signal flat; inconclusive = small, poorly fitted or top-dose-only effect, or effect the other way, or a change in a side signal; inactive = no such curve, though single readings can be large or run the other way; the % refers to the polarisation;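 also: polarization taken with two DNA probes labelled with fluorescein and Texas red; % of control where 0% means no effect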
Target sequence (P11308 whole entry, looked up, the tested form may be a part): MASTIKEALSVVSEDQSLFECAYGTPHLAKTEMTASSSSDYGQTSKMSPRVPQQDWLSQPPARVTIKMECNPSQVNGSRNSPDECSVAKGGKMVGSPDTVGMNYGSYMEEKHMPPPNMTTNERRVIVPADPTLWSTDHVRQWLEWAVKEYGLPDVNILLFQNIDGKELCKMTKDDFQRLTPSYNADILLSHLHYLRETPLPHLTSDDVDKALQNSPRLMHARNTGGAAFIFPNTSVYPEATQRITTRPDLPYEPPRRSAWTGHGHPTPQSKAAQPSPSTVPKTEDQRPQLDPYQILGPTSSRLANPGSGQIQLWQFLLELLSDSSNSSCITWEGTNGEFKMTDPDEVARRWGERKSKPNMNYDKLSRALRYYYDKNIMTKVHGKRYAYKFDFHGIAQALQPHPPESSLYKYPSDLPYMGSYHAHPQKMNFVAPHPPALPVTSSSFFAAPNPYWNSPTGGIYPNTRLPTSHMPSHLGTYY
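His-tagged ERG Ets domain (1 uM in the protein solution; 300mM KCl, 50mM Tris-HCl, 1mM EDTA, 1mM DTT, pH 7.5) received compound, then a probe mix of 5 nM fluorescein-DNA and 100nM Texas-615-DNA. Fluorescence polarization was read for both dyes.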
Numbers without * were called inactive; ? = inconclusive; / = not tested or not shown; [ ] = dose if it differs, or a comment. Unless noted, calls follow the shape of the dose curve; as a rule, active = well fitted curve in the direction sought with a large enough effect; inconclusive = small, poorly fitted or top-dose-only effect, or another doubt; inactive = no such curve, though single readings can be large; an effect the other way counts as inactive or inconclusive. Potency is read from the fitted curve at half-maximal effect.

SMILES | BRCA1 expr act | B2AR arrestin | Mito fusion yeast | ERG Ets-DNA blk
CC(=O)N1CCc2c(sc3c2c(=O)n(CCc2ccccc2)c(=O)n3CC(=O)Nc2ccc(C)c(F)c2)C1 | -19.8% | / | / | 0.9%
CCOC(=O)c1nn(-c2ccc(C)cc2)cc1O | ? | 0.5% | -3.0% | -4.6%
CCN(CC)C(=O)CSC(Nc1ccc(F)cc1)=C(C#N)C#N | -48.0% | 0.0% | 1.8% | 75.9%
CSc1cccc(NC(=O)c2cc3c(COC(C)=O)cnc(C)c3oc2=O)c1 | / | / | / | 7.7%
CCNc1nc(-c2ccc(Cl)cc2)cs1 | 2.82µM* | -0.7% | -7.6% | -3.9%
CCOC(=O)c1c(C)[nH]c(C)c1S(=O)(=O)N1CCC(C(=O)N2CCN(c3cccc(C)c3)C(C)C2)CC1 (stereo not drawn) | / | / | / | -5.0%
C=CCN1N=C(/C=C/c2ccc(C)cc2)CCC1=O | 11.2µM* | -0.2% | -4.1% | -8.8%
O=C(Nc1ccccc1)N1CCOCC1 | 4.0% | -0.8% | -2.8% | 5.9%
CCOC(=O)C(CC)Sc1ccc2nnc(-c3ccc(F)cc3)n2n1 (stereo not drawn) | 12.0% | / | / | /
Cc1ccc(-c2noc(-c3ccccc3NC(=O)C3CC(=O)N(c4ccccc4C)C3)n2)cc1 (stereo not drawn) | / | / | / | -20.5%
COc1ccc(NC(=O)CCS(=O)(=O)c2ccc3nc(C)sc3c2)cc1Cl | / | / | / | -3.1%
CC(=O)c1cccc(OCc2cc(C(=O)N(C)CCc3ccccn3)no2)c1 | 16.5% | -0.8% | 0.1% | -0.1%
COc1cc(/C=N/Nc2nncc3ccccc23)cc(OC)c1OC | 7.08µM* | -1.0% | 3.7% | -19.0%
COc1ccc(C(=O)Nc2cnc(NC(=O)c3cccs3)cc2C)cc1 | 7.08µM* | -0.1% | 10.2% | 12.9%
O=C(N/N=C\c1ccc(Oc2ccccc2)cc1)c1csnn1 | 12.6µM* | -1.0% | ? | -6.3%
Cc1ccc(/C=C/c2nnc(-c3cccs3)o2)cc1 | ? | -1.0% | -6.0% | /
CCOc1ccc(NS(=O)(=O)c2ccc(NC(=S)NC(=O)CC(C)C)cc2)cc1 | -69.8% | -0.1% | ? | -1.2%
COc1ccc(Cl)cc1NC(=O)c1c(NCc2cccs2)sc2c1CCC(C)C2 (stereo not drawn) | / | / | / | -3.6%
CC(=O)n1nc(-c2ccco2)nc1SCc1ccccc1 | 11.2µM* | 0.6% | 3.4% | 8.0%
COc1ccc(Nc2nc3ccccc3s2)cc1 | 5.01µM* | 0.1% | -9.5% | 14.4%
Cc1ccc(-n2c(=O)c3cccnc3n2CC(=O)Nc2ccc(Br)cc2)cc1C | -6.2% | / | / | 2.2%
Cc1ccccc1Nc1nc(N)nc(CSc2nc3ccccc3s2)n1 | 0.7% | -0.3% | 20µM* | -3.6%
COc1ccc(N2CCN(C(=O)c3cn(C4CCCCC4)c(=O)c4c3c3ccccc3n4C)CC2)cc1 | / | / | / | -0.1%
O=[N+]([O-])c1ccc(/C=C/c2ccncc2)cc1 | 10µM* | -0.5% | 1.1% | 3.3%
CCCCN(CCCC)c1ccc(/C=C2\C=Cc3ccccc32)cc1 | 0.9% | / | / | /
SMILES | BRCA1 expr act | B2AR arrestin | Mito fusion yeast | ERG Ets-DNA blk
CC(=O)N1N=C(c2ccc(C)cc2)CC1c1ccc2c(c1)OCO2 (stereo not drawn) | 4.47µM* | 0.3% | 3.7% | -3.5%
CNc1ncc(C(=O)c2ccc(-c3ccccc3)cc2)s1 | 2.82µM* | -0.3% | 6.9% | -1.2%
C=C(C)Cn1c(N2CC(C)CC(C)C2)nc2c1c(=O)[nH]c(=O)n2C (stereo not drawn) | -0.7% | -0.1% | 25.1µM* | -14.9%
N#C/C(=N\Nc1ccc(Br)cc1)C(=N)N1CCOCC1 | 10µM* | -0.2% | 0.4% | 6.0%
O=C1C2C3C=CC(C3=C3CCCCC3)C2C(=O)N1c1ccccc1 (stereo not drawn) | -10.9% | -0.8% | 1.2% | -3.0%
N=C1SCC(=O)N1c1nc(-c2ccccc2)cs1 | 7.94µM* | -0.1% | -3.4% | /
Cn1ccnc1SCC(=O)Nc1ccc(Oc2ccccc2)cc1 | 10µM* | 0.0% | -6.9% | 1.9%
Cn1cc(CNC(=O)c2ccc3nc(Cc4ccccc4F)oc3c2)cn1 | 101.6% | 0.3% | 2.5% | -7.6%
CCCCN(C)C(=O)c1cc2cc3ccc(OC)cc3nc2o1 | 4.47µM* | -0.4% | -9.1% | -6.2%
CN(C(=O)CSc1nc(-c2ccccc2)no1)c1ccc(F)cc1 | / | / | / | -0.2%
c1ccc(CCNc2ncnc3ccccc23)cc1 | 2µM* | -0.6% | -1.8% | -3.4%
CC1CCN(C(=O)CCc2nnc(-c3ccccc3)o2)CC1 | 12.6µM* | -0.5% | 4.9% | -12.2%
O=C(NCCc1nc2ccccc2n1CCOc1cccc2ccccc12)C1CCCCC1 | 0.0% | / | / | /
